Reference: ChEMBL document CHEMBL3988442, “University of Dundee, Small-Polar-MMV Screening Library” (2021)
Out of some 48,000 compounds screened, about 13,000 (27%) showed an effect of 50% or more. This is one part of the list.

test system: Wolbachia pipientis; assay: Anti-Wolbachia Cell-Based Screen; format: functional; set-up: scale not given: in the data most compounds retested in dose-response had high values; conditions: 5 µM

SMILES | Percent Effect
COc1ccc(CN2CCNC(=O)CC2)cc1SC(F)(F)F | -6.808%
COC(=O)c1ccc(NC(=O)CCc2ccncc2)c(C)c1 | -3.514%
Cc1cc(NCCNS(=O)(=O)c2cccc(Cl)c2)nc(C)n1 | 15.59%
Cc1ccoc1C(=O)N1CC(C(=O)NCC2CC2)C2(CCOCC2)C1 (stereo not drawn) | -3.998%
O=C(c1ccc2c(c1)OCO2)N1CCCSCC1CN1CCCC1 (stereo not drawn) | 1.32%
CC(C)c1cc(NC(CCO)c2ccccc2)n2nccc2n1 (stereo not drawn) | 9.375%
COc1c(CNCCNC(=O)Cc2ccc(F)cc2)c(C)nn1C | -0.8821%
O=C(c1ccc2nccn2c1)N1CCC(CCn2cccn2)CC1 | -0.54%
CCc1noc(CN2CCCN(Cc3cccs3)CC2)n1 | 74.2%
CCS(=O)(=O)NCCNc1c(C#N)cnc2c(F)cc(F)cc12 | 9.088%
CN(C)c1ccc(C(=O)N2CCN(Cc3cscn3)CC2)cn1 | 116%
Cc1cc(C)nc(CN(C)c2nc(C3CCCC3)nc3c2cnn3C)c1 | 180.1%
O=C(Cc1ccccc1)NCCNS(=O)(=O)C1CCCCC1 | 110.7%
Cc1nc(-c2ccsc2)ccc1C(=O)O | -6.285%
COc1ncnc(N)c1CNCc1ccccc1-n1cccn1 | 108.1%
CCn1c(CN2CCCC(O)(c3ccc(F)cc3)CC2)cnc1SC.O=C(O)CC(O)(CC(=O)O)C(=O)O (stereo not drawn) | 110.7%
COc1ccccc1CNCc1nn(-c2ccccc2)c2c1CCC2 | -29.63%
Cc1ccccc1-c1cc(CC2(C(=O)O)CCOCC2)on1 | 97.16%
CC(C)(C)n1cc(CNC2CCN(C(=O)c3ccoc3)CC2)cn1.Cl | 4.064%
c1cncc(CN2CCn3cc(CN4CCCCC4)nc3C2)c1 | 99.27%
COc1cc(C)cc(C(C(=O)O)N(C)Cc2ccon2)c1OC (stereo not drawn) | -2.337%
COc1cc(-c2noc(C(CC(C)C)N3CCCCC3=O)n2)ccn1 (stereo not drawn) | -8.352%

SMILES | Percent Effect
CNC(=O)CN(C)S(=O)(=O)c1c(Br)cc2[nH]c(=O)oc2c1Cl | -6.435%
Cn1nc(CN2CCCN(C3CCCC3)CC2)c2c(Cl)cccc21 | 4.033%
COC(=O)[C@@H]1Cc2[nH]cnc2CN1Cc1cc2ccccc2o1 | 9.178%
Cc1cccc(OCCCNC(=O)NC(C)c2nncn2C)c1 (stereo not drawn) | 6.947%
Cc1ncc(CNC(=O)c2oc3ccccc3c2CN(C)C)s1 | -2.973%
Cn1ncc(Cl)c1C(=O)NCCN1CCC(O)(c2ccc(F)cc2)CC1 | 129.2%
COCCCn1ccc(NC(=O)NCCCn2ccnc2)n1 | 5.848%
O=C(CC1CC1)N1CCCn2c(nnc2Cn2cccc2)C1 | -9.469%
CNc1nc(C(=O)N2CCC3(CCCN(CCOC)C3=O)C2)cs1 (stereo not drawn) | -30.8%
Cc1nc(CCN(C)C(=O)C2COc3ccccc3C2)no1 (stereo not drawn) | -0.4164%
O=C(CCc1ccco1)NCC1CCCN1c1cccnn1 (stereo not drawn) | 2.662%
CS(=O)(=O)NCC1CCCCN1Cc1cccc(C#N)c1 (stereo not drawn) | 20.87%
CC(C)CN1CCS(=O)(=O)[C@@H]2CCN(S(=O)(=O)CC(C)C)CC[C@@H]21.O=C(O)C(F)(F)F | -0.8095%
CC1(C)OCC2(CO1)CN(S(=O)(=O)c1ccc(Br)s1)C2 | -6.121%
CNC(=O)c1cc2c(nc1NCC1CC1)CCNCC2 | 13.18%
CN1CCCC(N(C)S(=O)(=O)c2cccc3ncccc23)C1 (stereo not drawn) | 142.2%
Cc1nn(C)cc1CN1CCC(c2ncc(Cl)cc2S(C)(=O)=O)CC1 | 110.1%
CN(c1ccccc1)c1ccc(CC2CCCN(CCO)C2)nn1 (stereo not drawn) | 94.33%
Cc1cnc(N)nc1NCCSCc1[nH]cnc1C | -14.55%
CC(C)N(C)S(=O)(=O)c1ccc2c(c1)CCN(C(=O)c1cscn1)C2 | 99.31%
CCOc1cccc(COC(=O)c2cc(C)on2)n1 | 106.6%
O=S(=O)(NCCNc1ccc(-n2cccn2)nn1)c1ccccc1 | -3.314%

SMILES | Percent Effect
CN(Cc1ccccc1-n1cccn1)c1nc(N)nc2c1CCNCC2 | 7.066%
Cc1nc(C(=O)N(C)C2CC(=O)N(Cc3ccccc3)C2=O)cs1 (stereo not drawn) | -12.75%
COCC(=O)N1CC[C@H]2C[C@H](c3nc(C)no3)O[C@@H]2C1 | 4.349%
CCOc1cccnc1C(=O)N1CCCN(c2nc(C)cs2)CC1 | 4.223%
CCCOc1ccccc1CCCNc1ncnc2oc(C)nc12 | -6.613%
c1cnn(CC2CN(Cc3ccc(-n4ccnc4)cc3)CCO2)c1 (stereo not drawn) | -4.298%
Cl.O=C(NCC1CCCO1)c1cc(-c2ccncc2)c2cnccc2n1 (stereo not drawn) | 81.36%
CCc1ccc(CN2CCC3(CC(C(=O)NCC(C)C)=NO3)C2)o1 (stereo not drawn) | 102%
CCC(NCCn1cc(C)cn1)C(=O)Nc1cc(C)on1 (stereo not drawn) | -26.17%
O=C(C1CC=CC1)N1CCC2(CCC(=O)N2Cc2cccc(F)c2)CC1 | -0.5854%
O=C1NCC(C(=O)Nc2ncc(Cc3ccccc3F)s2)N1 (stereo not drawn) | 80.55%
NC1(c2nc(-c3cccs3)cc(=O)[nH]2)CCCC1 | 0.7263%
Cn1cnnc1CC1CCN(Cc2nn(C)c3cccc(Cl)c23)CC1 | -2.14%
Cc1nccn1C1CCCN(C(=O)c2ccc3c(c2)NC(=O)CO3)C1 (stereo not drawn) | 3.537%
Cc1nccn1C1CCCN(C(=O)c2ccc3c(c2)OCCCO3)C1 (stereo not drawn) | 112.3%
COCCN(CCOC)C(=O)NC1CCCCC1 | -2.793%
O=C(CCNS(=O)(=O)c1ccc2c(c1)CCCC2)NCc1ccoc1 | 1.514%
CCn1ncnc1CN1CCOC(Cc2cccc3ccccc23)C1 (stereo not drawn) | -5.971%
Cc1cccc(C)c1OC1CN(C(=O)C2CCCN(C(=O)N(C)C)C2)C1 (stereo not drawn) | -13.19%
CCCn1cc(C(=O)N2CCOC(c3nc(-c4cccs4)no3)C2)cn1 (stereo not drawn) | 93.77%
COc1ccc2c(c1)CCN(CCC(=O)O)CC2 | -10.19%
CN(Cc1ccco1)C(=O)NCc1ccnc(SC(C)(C)C)c1 | 12.7%

SMILES | Percent Effect
Cn1cccc1C(=O)N1CCCn2nc(CCC(=O)NC3CC3)cc2C1 | 139.6%
Cn1nc(CNC(=O)C2CCCCC2)cc1C1CC1 | 119.6%
Cc1nonc1CN(C)c1nc(-c2cccnc2)nc2c1CCNC2 | 3.087%
CN(C)CC(C)(O)CNC(=O)Nc1sc2ccccc2c1Cl (stereo not drawn) | 1.378%
CSc1nc(C2CC2)nc(C)c1C(=O)NCc1ccco1 | -1.039%
Cc1noc(C)c1CN(Cc1ccccc1)C(C)CN1CCOCC1 (stereo not drawn) | -1.266%
Cc1nc(-c2ccccc2C)n(CC(=O)NC(C)C2CC2)n1 (stereo not drawn) | -5.719%
CCCc1cc(N2CCC(NC3CCOCC3)CC2)nc(C)n1 | 29.8%
CS(=O)(=O)N1C[C@@H]2CC[C@H](C1)N(C(=O)Cn1nc3ccccc3n1)C2 | 3.871%
CC(C)NC(=O)c1ccc2nnc(C3CN(C)CCN3C)n2c1.O=C(O)C(F)(F)F.O=C(O)C(F)(F)F (stereo not drawn) | -4.33%
CN(Cc1ccsc1)C(=O)CN1CCc2c(ncn2C)C1 | -3.155%
CC(C)NC(=O)N1CCN2C(=O)N(Cc3ccc(F)cc3)C[C@H]2C1 | 1.439%
CN1C[C@@H](C(=O)N(C)C)[C@@]2(CCc3ccccc3C(=O)N2)C1.Cl | 136.2%
COc1ccc(CNc2cnn(CC(F)F)c2)cc1 | 98.47%
O=C(c1cc(-c2cccs2)nc2ccccc12)N1CCN(CCO)CC1 | 26.12%
CCCN(Cc1cnc2ccccc2n1)Cc1ccccc1OC | -2.298%
N#Cc1ccnc(N2CCN(Cc3cccc(F)c3)CC2)c1 | 16.74%
Cc1nsc(NC(=O)N2CCCCC2CCO)n1 (stereo not drawn) | 17.59%
O=C1N(CCc2ccccc2)CCCC12CCN(C(CO)CO)C2 (stereo not drawn) | -2.358%
Cc1noc(C)c1C(=O)N1Cc2ncn(C)c2C(COCC2CC2)C1.O=C(O)C(F)(F)F (stereo not drawn) | 110.4%
CN1CCCN(c2nccc(-c3c[nH]nc3C3CCCCC3)n2)CC1 | 25.46%
Cn1cc(CN2CC[C@H]3O[C@H](C(=O)NC4CC4)CC[C@H]32)c2ccccc21.O=C(O)C(F)(F)F | -3.833%

SMILES | Percent Effect
CC(C)n1ccnc1CN1CCOC(CC2CCCCC2)C1 (stereo not drawn) | 1.186%
COCCOCCNS(=O)(=O)C1CS(=O)(=O)c2ccccc21 (stereo not drawn) | 2.377%
CCC(NC(=O)c1cc(NC(C)=O)ccc1Cl)c1cc(C)ccn1 (stereo not drawn) | -8.351%
Cc1nccn1C1CCCN(C(=O)c2ccc(N(C)C)nc2)C1 (stereo not drawn) | -2.779%
N#Cc1cccc(OC2CCN(C(=O)c3cncc(O)c3)CC2)c1 | -9.362%
COc1ccc(-c2cc(CN)nc3ccnn23)cc1.Cl | 124.4%
CN1CSC[C@H]1C(=O)N1CCC(Cc2ccccc2F)CC1 | -34.6%
Cl.NC(=O)COc1ccc(CNCc2ccc(F)cc2F)cc1 | -6.385%
Cc1ncnc2c1CCN(C(=O)Cc1cccc(F)c1)CC2 | 0.1924%
O=C(N1CCCC(n2cncn2)C1)C1(c2ccc(Cl)cc2)CCC1 (stereo not drawn) | 129.1%
O=C(NC1CC1)N1C[C@@H]2CCN(C(=O)c3cscn3)[C@@H]2C1 | 121.3%
CC(C)n1cnnc1CN(C)C(=O)C1CCCN(C2CCN(C)CC2)C1 (stereo not drawn) | 110.4%
CC(=O)NCCNc1cc(C)nc2cc(C)nn12 | -17.81%
O=C(NC1CC1)c1nc(Cn2c(C(F)F)nc3ccccc32)no1 | 97.34%
CS(=O)(=O)NCc1ncn2c1CN(C(=O)C1CCCO1)CCC2 (stereo not drawn) | 106.6%
CC1CCN(CC(O)CNc2ccc(Cl)cn2)CC1 (stereo not drawn) | 15.58%
CC(NS(=O)(=O)N(C)C)c1cccc(-n2cccn2)c1 (stereo not drawn) | -7.408%
COc1cc(CN)c(OC)c2c1OCO2.Cl | -2.392%
OCC1(CC2CC2)CCCN(Cc2cnc(C3CCCCC3)nc2)C1 (stereo not drawn) | -2.459%
COC(=O)C(NC(=O)CCc1ccco1)c1cc(F)ccc1F (stereo not drawn) | 117.5%
